# Screens: PubChem, National Center for Advancing Translational Sciences (NCATS)
# Sampled rows, rich in hits. Any-hit rate of the full collection: about 8.8%.
# HPGD block = qHTS Assay for Inhibitors of HPGD (15-Hydroxyprostaglandin Dehydrogenase) | actives 4.3% (n = 150,000) | 15-hydroxyprostaglandin dehydrogenase [NAD(+)] (Homo sapiens), P15428 | Potency, µM, for the others: at the highest dose activity change, negative = inhibition, most hits filed as inhibitors | purified HPGD, NADH fluorescence kinetic, PGE2 substrate; further: on the % scale 0 is the no-effect control and ±100 the full control effect
# Target sequence (P15428 whole entry, looked up): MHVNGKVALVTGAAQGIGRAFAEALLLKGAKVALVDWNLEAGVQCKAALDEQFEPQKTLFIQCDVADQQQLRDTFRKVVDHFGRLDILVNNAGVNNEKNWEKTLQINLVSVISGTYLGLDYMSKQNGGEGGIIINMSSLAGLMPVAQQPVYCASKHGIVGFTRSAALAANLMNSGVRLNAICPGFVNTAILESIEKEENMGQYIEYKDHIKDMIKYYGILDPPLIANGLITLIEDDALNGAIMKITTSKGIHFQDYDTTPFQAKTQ
#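 20 nM HPGD preincubated 15 min at room temperature with compound in 50 mM Tris-HCl pH 8, 0.01% Tween 20. Started with 1 mM NAD+ and 30 uM prostaglandin E2; NADH fluorescence (360/450 nm) read 5 times over 30-s intervals, last minus first.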
# LMNA splice mod = qHTS Assay for Modulators of Lamin A Splicing | HeLa LMNA splicing GFP/RFP minigene ratio, 48 h | actives 0.01% (n = 200,000) | Potency, µM (series often up to 46.1 µM), without a hit: at the top dose ratio change, negative = inhibition, actives largely listed as inhibitors; active means well fitted inhibition curve with a large enough effect in the signal ratio, with a control signal flat, not every such curve was filed as active; inconclusive means small, poorly fitted or top-dose-only effect, or effect the other way, or a change in a side signal; the % refers to the signal ratio; further: on the % scale 0 is the no-effect control and ±100 the full control effect
#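 Read-out is the ratio of GFP to DsRed2 object intensity, acquired by 488 nm laser-scanning cytometry on HeLa lamin A-EGFP minigene reporter cells. Compound incubation 48 hrs at 37 °C in Opti-MEM with 2% FBS; DMSO 0.5% final.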
# HTT cytoprotect = qHTS Multiplex Assay to Identify Dual Action Probes in a Cell Model of Huntington: Cytoprotection (ATP) | actives 0.14% (n = 230,000) | Potency, µM (highest dose often 56.4 µM), inactives show cytoprotection (ATP increase), hits mostly activators | PC12 HTT-Q103 induced, cytoprotection, ATP luminescence, 40 h; active means well fitted curve in the direction sought with a large enough effect; inconclusive means small, poorly fitted or top-dose-only effect, or another doubt; inactive means no such curve, though single readings can be large; an effect the other way counts as inactive or inconclusive; further: % of control where 0% means no effect; nearly all actives have a fitted effect of over 45% in size
#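 Compounds were screened for protection of PC12 cells against cell death after tebufenozide induction (100 nM final) of mutant Huntingtin exon 1 (Q103) fused to GFP.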
# ALDH1A1 inh = qHTS Assay for Inhibitors of Aldehyde Dehydrogenase 1 (ALDH1A1). Aldehyde dehydrogenase 1A1 (Homo sapiens), P00352. Purified ALDH1A1, NADH fluorescence, propionaldehyde substrate. Potency, µM (series often up to 75.3 µM), inactives show at the highest dose activity, negative = inhibition, hits mostly inhibitors. actives 7.3% (n = 220,000). AID 1030, 2008;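 further: plate controls were no enzyme wells and a reference inhibitor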
# Target sequence (P00352 whole entry, looked up): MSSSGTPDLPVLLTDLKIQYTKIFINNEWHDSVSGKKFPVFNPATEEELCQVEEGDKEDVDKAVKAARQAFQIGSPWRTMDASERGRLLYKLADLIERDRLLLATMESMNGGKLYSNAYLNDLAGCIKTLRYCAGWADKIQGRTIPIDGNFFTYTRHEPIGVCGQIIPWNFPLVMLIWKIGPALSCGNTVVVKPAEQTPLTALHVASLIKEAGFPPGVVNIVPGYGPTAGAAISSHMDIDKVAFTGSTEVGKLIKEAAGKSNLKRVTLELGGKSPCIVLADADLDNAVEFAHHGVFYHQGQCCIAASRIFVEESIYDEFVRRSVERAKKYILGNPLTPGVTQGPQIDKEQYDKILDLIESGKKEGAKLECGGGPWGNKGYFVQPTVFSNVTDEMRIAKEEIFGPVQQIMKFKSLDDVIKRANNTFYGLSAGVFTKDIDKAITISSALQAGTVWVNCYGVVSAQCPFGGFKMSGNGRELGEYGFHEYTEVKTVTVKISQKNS
# HTT aggregate = qHTS Multiplex Assay to Identify Dual Action Probes in a Cell Model of Huntington: Aggregate Formation (GFP); PC12 HttQ103-GFP aggregates, Acumen cytometry, 40 h; AID 1688, 2009; actives 1.1% (n = 220,000); Potency, µM (doses to about 46.1 µM), without a hit: at the highest dose activity change, negative = inhibition, most hits filed as inhibitors; active means well fitted curve in the direction sought with a large enough effect; inconclusive means small, poorly fitted or top-dose-only effect, or another doubt; inactive means no such curve, though single readings can be large; an effect the other way counts as inactive or inconclusive; further: on the % scale 0 is the no-effect control and ±100 the full control effect; nearly all actives have a fitted effect of over 60% in size
#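 Aggregate formation scored by laser-scanning cytometer (488 excitation, 500–530 emission) in lysed PC12 cells expressing Q103-GFP after 100 nM tebufenozide induction; library tested in dose series, with ATPLite reagent added in the multiplex.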
# Numbers without * were called inactive; ? = inconclusive; · = no result given; [ ] = dose if it differs, or a comment. Unless noted, the call rests on the fitted dose curve; in most records, active means well fitted inhibition curve with a large enough effect (not every such curve was filed as active); inconclusive means small, poorly fitted or top-dose-only effect, or another doubt; inactive means no such curve, though single readings can be large or run the other way. Potency means the concentration at half of the fitted maximal effect.
SMILES,HPGD block,LMNA splice mod,HTT cytoprotect,ALDH1A1 inh,HTT aggregate
Cc1ccc(-c2noc(CCC(=O)NCc3ccco3)n2)cc1,28µM*,14%,2%,?,14%
Cc1n[nH]c(=S)n1/N=C/c1ccc(-c2ccccc2[N+](=O)[O-])o1,14µM*,-17%,-27%,14µM*,-28%
CC(C)NC(=O)/C(C#N)=C/c1ccc(N(C)C)o1,·,·,19%[10 µM],·,-9%[9.22 µM]
CCCCOC(=O)c1ccc(Nc2ncnc3[nH]ncc23)cc1,·,2%[46 µM],·,·,·
COc1ccc(N=C2S/C(=C\c3ccc(N4CCOCC4)o3)C(=O)N2CCc2c[nH]c3ccccc23)cc1,?,?,-99%,8.9µM*,-9%[9.22 µM]
N#CC1=C(SCC(=O)Nc2ccc(C(=O)O)cc2)NC(=O)CC1c1ccco1 (configuration not stated),·,30%[46 µM],0%[10 µM],13µM*,16%[9.22 µM]
CCCCCCCSc1nnc(-c2ccccc2N)c(=O)[nH]1,·,·,-14%,-10%,?
COc1ccc(-c2nc(C)c(CCNC(=O)c3cccc(C)c3)s2)cc1OC,·,-3%[46 µM],·,·,·
O=S(=O)(c1ccccc1)N1CCC(n2nnc3cc(F)ccc32)CC1,-5%,1%,-12%,0%,-8%
CCCc1[nH]nc2c1C(c1cn[nH]c1-c1ccc(F)cc1)C(C#N)=C(N)O2 (configuration not stated),-7%,?,0%[1.9 µM],?,11µM*
Cc1cc(C)nc(SCc2nnc(SCC(=O)N3CCCc4ccccc43)o2)n1,-15%,0%,-1%,?,14%
CC(=O)OC1CC2C(C)(C)C(O)CC(O)[C@@]2(C)C2CC[C@@]3(C)C(=CC(=O)OC3c3ccoc3)[C@]12C (some centres not stated),20µM*,·,-45%,?,·
N#C/C(=C\c1ccc([N+](=O)[O-])cc1)c1nc(C2CC2)cs1,-5%,-7%,5%[10 µM],-1%,-3%
O=C(c1ccc(F)cc1)C1CCN(CCn2c(=S)[nH]c3ccccc3c2=O)CC1,14µM*,·,-2%,-2%,17%
CCOc1ccc2nc(N3CCC(C(=O)N4CCN(C(=O)c5ccco5)CC4)CC3)sc2c1,-1%,?,-11%[10 µM],16µM*,7%
CC1(C)CC(=O)C(N=Nc2ccc(OC(F)F)cc2)=C(O)C1,·,-14%[46 µM],9%[10 µM],1.4µM*,12%
COc1ccccc1C(=O)Nc1ccc(C(=O)OCc2cc(=O)n3ccsc3n2)cc1,·,-13%[46 µM],·,·,·
COc1ccc(-c2[nH]ncc2CN(C)C(C)c2cccs2)c(F)c1 (configuration not stated),·,·,-22%,?,-7%
COCCNC(C(=O)Nc1ccc(C)cc1[N+](=O)[O-])c1ccccc1 (configuration not stated),·,·,-33%,25µM*,3%
C=CCn1c(SCC(=O)NC2CCCCC2)nc2ccccc2c1=O,·,-1%[46 µM],-7%[10 µM],-4%,14%
COc1ccccc1-c1c(C)nn2c(N3CCN(c4cccc(Cl)c4)CC3)cc(C)nc12,·,-1%[46 µM],·,·,·
Cc1ccc(NC(=O)c2ccc(=O)n(CC(=O)Nc3ccccc3)n2)cc1,·,15%[46 µM],·,·,·
O=S(=O)(Nc1ccc(S(=O)(=O)N2CCCCCC2)cc1)c1cccs1,-9%,9%,10%,?,-28%
O=C(CN(Cc1ccco1)C(=O)CNS(=O)(=O)c1ccccc1)NCc1ccccc1,-19%,6%,-32%[10 µM],14µM*,11%
Cc1ccc(/C=c2\sc3nc(-c4ccccc4Br)nn3c2=O)o1,20µM*,-4%,-53%[0.074 µM],13µM*,19%
SMILES,HPGD block,LMNA splice mod,HTT cytoprotect,ALDH1A1 inh,HTT aggregate
COc1ccc(C(=O)C(CN2CCCC2)c2ccccc2)cc1 (configuration not stated),-8%,?,·,25µM*,16%[9.22 µM]
Cc1cc(C)nc(SCC(=O)Nc2ccnc3ccccc23)n1,·,·,·,10%,?
COc1cccc(C2NC(=O)NC(O)(C(F)(F)F)C2C(=O)c2cccnc2)c1OC (configuration not stated),4%,4%,-7%,11µM*,-18%
CCCN(Cc1ccccc1)C(=S)Nc1cccc(C(F)(F)F)c1,-3%,?,11%[10 µM],-6%,5%
COc1ccc(-n2cnc3cc([N+](=O)[O-])ccc32)cc1,·,11%[46 µM],·,-10%,·
COC(=O)C1Cc2ccccc2CN1C(=O)CCl (configuration not stated),·,?,-7%[10 µM],0.4µM*,?
O=[N+]([O-])c1ccc(NC(=S)N/C(=N/CS(=O)(=O)c2ccccc2)c2ccccc2)cc1,28µM*,5%,-10%,28µM*,?
COc1ccc(C(=O)Nc2ccc(NS(=O)(=O)c3ccccc3)cc2)cc1OC,·,·,-18%[10 µM],·,-13%[9.22 µM]
Cc1cc(C)cc(C(=O)n2nc(C)c(S(=O)(=O)N3CCCCCC3)c2C)c1,·,2%[46 µM],·,·,·
CCCOc1cc(C)c(S(=O)(=O)N2CCOCC2)cc1C,-9%,?,14%[10 µM],10%,-11%
CN(C(=O)COC(=O)c1ccccc1SCC(=O)NC1CCCCCCC1)C1CCS(=O)(=O)C1 (configuration not stated),?,1%,-1%[10 µM],?,2%
Cc1ccc(-n2ncc3c(N4CCN(CCO)CC4)ncnc32)cc1Cl,·,-15%[46 µM],·,·,·
O=C(/C=C/c1ccco1)c1ccc(O)cc1,·,·,-1%,15µM*,8%
CCCCCCOc1ccc(N2C(=O)CC(N3CCC(C(=O)OCC)CC3)C2=O)cc1 (configuration not stated),8%,5%,13%[10 µM],?,17%
CCCc1cc(C(=O)Nc2sc(C(C)=O)c(C)c2C(=O)OCC)no1,?,-18%,-1%[10 µM],25µM*,-4%
O=C1CNC(=O)/C1=C/c1ccccc1,14µM*,-12%,·,-2%,-2%
Cc1cc(NC(=O)Cn2c(=O)oc3cc(S(=O)(=O)N4CCCC4)ccc32)ccc1Br,·,-20%[46 µM],·,·,·
OCCn1c(CSc2nnc(-c3ccco3)n2-c2ccccc2)nc2ccc(Cl)cc21,?,3%,9%[10 µM],13µM*,-10%
COc1ccc(-c2cc3ccc(O)c(CN4CCN(CCO)CC4)c3oc2=O)cc1OC,·,-3%[46 µM],·,·,·
CC(=O)c1c(C)nc(-c2ccc(Cl)cc2)nc1N=CN(C)C,?,-8%,4%[10 µM],?,15%
Cn1c(=O)[nH]c2cc(-c3noc(-c4ccc(C#N)cc4)n3)ccc21,·,-3%[46 µM],·,·,·
CN(C)c1ccc(O)c2c1C[C@@H]1C[C@H]3C(N(C)C)C(=O)C(C(N)=O)=C(O)[C@@]3(O)C(=O)C1=C2O (some centres not stated),28µM*,·,·,-1%,·
CC(C)COc1ncnc2c1sc1nc3c(cc12)COC(C)(C)C3,·,·,0%[10 µM],·,-14%[9.22 µM]
CC1Cc2ccccc2N1C(=O)CSc1nnc(Cn2nnc3ccccc32)n1C (configuration not stated),-7%,?,13%[10 µM],10µM*,7%
O=C(Nc1ccc(Cl)cc1)c1cc(S(=O)(=O)N2CCc3ccccc32)ccc1F,·,-7%[46 µM],·,·,·
CCOC(=O)C1=C(C)NC(C)=C(C(=O)OCC)C1c1cccs1,-11%,?,-66%[10 µM],2%,10%
CC(C)CN1CC[C@@]2(CCCN(C(=O)c3cc(C(F)(F)F)cc(C(F)(F)F)c3)C2)C1,1%,·,-3%,5%,·
